Experimental data as given in publication PMC4552634, “A New Set of Chemical Starting Points with Plasmodium falciparum Transmission-Blocking Potential for Antimalarial Drug Discovery” (PLoS ONE, 2015).
Among all 13,000 compounds or so, about 3,200 (25%) showed an effect of 50% or more. Some of the results follow.

These compounds were tested on P. falciparum stage V gametocytes. Details: 48 h, 5 µM; inhibitor.
Set-up: BacTiter-Glo ATP luminescence viability of purified stage V gametocytes in 384-well plates, per cent inhibition versus DMSO

Compound | % Inhibition [%]
CCCCc1ccc(-c2ccc(-c3c(C)[nH]c(C)c(Br)c3=O)cn2)cc1 [TCMDC-135687] | 10.67
CN1CCCC1CCNCc1ccc(-c2ccc(CNCCc3ccccc3)cn2)cc1 (stereo not drawn) [TCMDC-141617] | 85.17
Cc1[nH]c2ccc([N+](=O)[O-])cc2c1C1=CCN(C)CC1 [TCMDC-139186] | -16.2
COc1ccc2ncc(F)c(CCN3CCC(NCc4cc(C)c5c(c4)OCCO5)CC3)c2n1 [TCMDC-136209] | 19.66
O=C(/C=C/c1ccc(Cl)c(Cl)c1)NCCCCCN1CCC(CCNC(=O)Cc2ccc(Cl)cc2)CC1 [TCMDC-140001] | 60.19
N#Cc1ccc(NC(=NCCc2c[nH]c3ccccc23)Nc2ccc(-c3ccccc3)cc2)c(O)c1 [TCMDC-140211] | -66.19
Cc1cccc2nc(-c3ccc(-c4cccc(CNCCCNS(C)(=O)=O)c4)s3)[nH]c12.O=C(O)C(F)(F)F [TCMDC-133078] | -8.111
CS(=O)(=O)Cc1ccc(Nc2nccc(-c3c(-c4cccc(NC(=O)c5c(F)cccc5F)c4)nn4ccccc34)n2)cc1 [TCMDC-135669] | -24.51
COC(=O)/C=C/c1ccc(CC(C)NCC(O)c2cccc(Br)c2)cc1 (stereo not shown) [TCMDC-131443] | 13.24
CC(C)NCc1ccc(-c2cccc(CN3CCC(c4ccccc4)CC3)c2)c(C(=O)NCC2CCCCC2)c1 [TCMDC-134701] | 29.45
COc1cc2nc(N3CCC(CNC(=O)c4ccc(-c5ccc(C(F)(F)F)cc5)cc4)CC3)nc(N)c2cc1OC [TCMDC-138716] | 114.6
CCOc1ccc2nc(C)cc(NN=Cc3ccccc3F)c2c1 [TCMDC-142092] | 61.8
CCOC(=O)c1[nH]c(-c2ccccc2)nc1-n1nc(C)cc1C [TCMDC-131622] | -5.185
CC(Cc1ccc(SCCSc2ccccc2)cc1)NCC(O)c1cccc(Cl)c1 (stereo not shown) [TCMDC-131515] | 37.98
COc1ccc(OCCCN2CCN(CC(c3ccc(F)cc3)N3CCN(C(C)C)CC3)CC2)c2ccccc12 (stereo not drawn) [TCMDC-135639] | 74.93
CN1CCC(NCc2ccc(-c3ccc(C(F)(F)F)cc3)cc2)CC1 [TCMDC-141094] | -30.31
O=C(NC1CCN(Cc2ccccc2O)C1)c1ccc(-c2ccccc2)cc1 (stereo not shown) [TCMDC-141747] | 74.99
O=C(Nc1ccc([N+](=O)[O-])cc1Cl)c1cc(Br)cc(Cc2ccccc2)c1O [TCMDC-124004] | 12.42
COc1ccnc(NCCCNCc2cn(S(=O)(=O)c3ccccc3)c3ccccc23)c1 [TCMDC-140380] | 99.09
COc1ccc(-c2nc3c4cc(I)ccc4c4ccccc4c3[nH]2)cc1 [TCMDC-124198] | -15.52
CC(=O)Nc1ccc(C(=O)Nc2ccc(-c3cccc(-c4nc5ccc(F)cc5[nH]4)c3)cc2)cn1 [TCMDC-136822] | -42.62
NC(=O)c1cccc(CN2Cc3ccccc3OC3(CCN(Cc4c[nH]c5cnccc45)CC3)C2)c1 [TCMDC-133382] | -16.29
O=C(NC1CCC(CN2CCC(c3c[nH]c4ccccc34)CC2)CC1)c1csc(-c2ccc(C(F)(F)F)cc2Cl)n1 (stereo not shown) [TCMDC-140352] | 52.36

Compound | % Inhibition [%]
O=C(CCC1CCCC1)N(Cc1ccc(-c2ccc(CNCCc3ccccc3)cc2)cc1)C1CCCNC1 (stereo not drawn) [TCMDC-141444] | 116.1
O=C(Nc1cc(Cl)ccc1-n1cncn1)C1(c2ccccc2)CC1 [TCMDC-125455] | 2.448
O=C(/C=C/c1ccc([N+](=O)[O-])cc1)N1CCC(NS(=O)(=O)c2ccc(Br)cc2)CC1 [TCMDC-139442] | 11.64
CC(C)(C)c1ccc(CNC(=O)c2ccc(-c3nc4ccc(Cl)cc4[nH]3)cc2)cc1 [TCMDC-140442] | 5.243
CN1CCN(CCCN(Cc2ccc(-c3ccc(CNCc4ccc5c(c4)OCO5)cc3)cc2)C(=O)CCC2CCCC2)CC1 [TCMDC-140561] | 102.2
CC(C)Cn1c(Sc2ccc(C#N)c([N+](=O)[O-])c2)nnc1-c1ccccc1Cl [TCMDC-135609] | 54.29
O=C(Nc1cccc(-c2nc3ccccc3[nH]2)c1)c1ccc(-c2cccc([N+](=O)[O-])c2)o1 [TCMDC-125228] | 18.9
COc1cccc(-c2cc3nc4c(c(NCCCn5ccnc5)n3n2)CCCC4)c1 [TCMDC-124388] | -20.83
COc1cc2nc(N3CCC(c4ccccc4)CC3)nc(NCc3ccc(=O)[nH]c3)c2cc1OC [TCMDC-136497] | -1.844
Cc1cc(C(=O)CN2C(=O)NC(C)(c3ccc4ccccc4c3)C2=O)c(C)n1Cc1ccco1 (stereo not drawn) [TCMDC-125044] | -21.37
Fc1ccc2[nH]cc(CCNCc3ccc(-c4cccc(-c5nc6ccccc6[nH]5)c4)cc3)c2c1.O=C(O)C(F)(F)F [TCMDC-132573] | 88.58
Cc1ccc(O)c(-c2cc(C(=O)Nc3ccc(S(=O)(=O)N4CCCCCC4)cc3)[nH]n2)c1 [TCMDC-125201] | -31.36
CCc1nc(N)nc(N)c1-c1ccc(F)c(F)c1 [TCMDC-137370] | 12.31
Cc1cc(CN2CC[C@H](NC(=O)c3ccc(Cl)c(Cl)c3)C2)ccc1OC1CCN(Cc2ccccc2)CC1 [TCMDC-140282] | -33.37
COc1cccc(C(=O)NCCc2cccc(Cl)c2)c1Oc1ccccc1 [TCMDC-141237] | -16.09
O=C(NC1CCC(N2CCCC(OCc3ccccc3)C2)CC1)c1cc2ccccc2[nH]1 (stereo not shown) [TCMDC-132892] | 14.17
Cc1cc(N[C@@H](Cc2ccccc2)C(=O)NCCOc2ccccc2)nc(Nc2ccccc2)n1 [TCMDC-134735] | 6.483
O=c1cc(NCCCNCc2ccc(Cl)c(Cl)c2)[nH]c2cc(F)cc(F)c12 [TCMDC-139408] | -8.545
COc1cc(Cc2cnc(N)nc2N)cc(OCCCOc2ccccc2)c1OC [TCMDC-137687] | 38.19
Cc1ccc(-c2cncc(-c3cc(NC4CCN(Cc5ccccc5)CC4)nc(-c4ccccc4)n3)c2)cc1 [TCMDC-125588] | 17.17
O=C(/C=C/c1ccc(C(F)(F)F)cc1)NCCCCCN1CCCN(C(=O)Nc2cccc(Cl)c2)CC1 [TCMDC-136108] | -11.12
Cc1cccc(Cl)c1S(=O)(=O)Nc1cccc(CCN2CCC(N3CCCCC3)CC2)c1 [TCMDC-134063] | 18.66
CN1CCN(c2cc(NC(=O)c3ccc(-c4ccc(Cl)cc4)cc3)ccc2Cl)CC1 [TCMDC-138671] | -15.54

Compound | % Inhibition [%]
CC(C)(C)c1ccc(NC(=O)c2ccc(CN3CCCN(Cc4cccc(Cl)c4)CC3)cc2)cc1 [TCMDC-136432] | -29.42
COc1ccc2nccc([C@@H](O)CN3CCC(NCc4cc5ccccc5s4)CC3)c2c1 [TCMDC-140684] | 1.924
COC(=O)c1cc(C(O)CNC(C)CCc2cccc(F)c2)ccc1O (stereo not shown) [TCMDC-131242] | 17.15
COc1ccc(CN2CCC(CNCCc3ccccc3Cl)CC2)cc1 [TCMDC-141343] | 21.62
c1cc(CN2CCN(CCN3CCOCC3)CC2)cc(-c2cccc(-c3nc4ccccc4[nH]3)c2)c1 [TCMDC-133922] | -15.36
COc1ccc(-c2nonc2NC(=O)c2ccc(OC(C)C)cc2)cc1OC [TCMDC-125130] | 61.65
Clc1ccccc1CCNCC1CCN(CC2CCCCC2)CC1 [TCMDC-141344] | 100.3
Cc1ccc(Nc2nc(C)cc(NC3CCCC3)n2)cc1 [TCMDC-133470] | 43.93
CCN(CCCN1CCCCC1)c1cc(C)nc(Nc2ccc3c(c2)CCC3)n1 [TCMDC-132443] | -21.7
CCN(Cc1ccccc1)C1CCN(Cc2cc(Br)ccc2O)CC1 [TCMDC-123661] | 1.171
COc1ccc(C(c2ccc(N(C)C)cc2)c2ccc(N(C)C)cc2)cc1 [TCMDC-125652] | 48.26
CC(C)Cn1cc(C2CCN(CCN3CCC(CNC(=O)c4ccc(NC(=O)c5ccc(Cl)cc5)cc4)CC3)CC2)c2ccccc21 [TCMDC-138865] | 102.8
COc1ccc2nc(N3CCNCC3)nc(NCCCc3ccccc3)c2c1 [TCMDC-138367] | 61.05
CCNc1cc(C)nc(Nc2ccc(F)cc2)n1 [TCMDC-134008] | 39.4
C[C@H](NC(=O)c1c(CN2CCN(C(=O)C(C)(C)C)CC2)c(-c2cccs2)nc2ccccc12)C1CCCCC1 [TCMDC-141723] | -7.5
Cc1cc(N[C@@H](Cc2ccccc2)C(=O)NC2CCCC2)nc(NCCCOC(C)C)n1 [TCMDC-134821] | 40.66
CS(=O)(=O)c1ccc2c(c1)CCN(CCC1CCC(NC(=O)C(=Cc3ccc(Cl)cc3Cl)c3ccc(-c4ccccc4)cc3)CC1)CC2 (stereo not drawn) [TCMDC-141426] | -11.75
COc1ccc2nccc([C@@H](O)CN3CCC(NC(=O)/C=C/c4ccc5ccccc5n4)CC3)c2c1 [TCMDC-141104] | 76.48
O=C(/C=C/c1cccc2c1OCO2)Nc1ccnc2ccncc12 [TCMDC-139845] | -12.08
Cc1cc(=O)[nH]c2cc(Nc3ccnc(Nc4cccc(C(N)=O)c4)n3)ccc12 [TCMDC-138710] | 20.95
CC1CCCN(C(=O)c2cc(-c3ccccn3)nc3c(Cl)cccc23)C1 (stereo not shown) [TCMDC-125218] | 20.47
